{"source": "ChEMBL document CHEMBL1961873", "about": "“Compounds: GSK PKIS; Assays: Nanosyn kinase panel” (2012)", "data": [{"tested_on": "Tyrosine-protein kinase ABL1 (Homo sapiens), P00519 [Q252H]", "settings": "at 1 µM", "units": {"inhibition": "%"}, "values": [{"compound": "CN1CCN(C(=O)c2ccc(NC(=O)Nc3ccc(N(C)c4ccnc(Nc5ccc(CS(C)(=O)=O)cc5)n4)cc3)cc2)CC1", "inhibition": 69.6}, {"compound": "CC(C)c1ccc2c(c1)NC(=O)/C2=N/Nc1ccc(S(N)(=O)=O)cc1", "inhibition": 26.6}, {"compound": "C[C@@H](Oc1cc(-n2cnc3ccc(OC[C@@H](O)CO)cc32)sc1C(N)=O)c1ccccc1Cl", "inhibition": 8.32}, {"compound": "CN(C)CCCn1c(-c2nonc2N)nc2cnccc21", "inhibition": 2.62}, {"compound": "O=C1Nc2ccc(-c3cccnc3)cc2C1=Cc1cc(Br)c(O)c(Br)c1", "inhibition": 7.71}, {"compound": "CC(C)c1ccc(Nc2nccc(-c3cnn4ncccc34)n2)cc1", "inhibition": 11.6}, {"compound": "N#Cc1cccc(Nc2nccc(-c3cnn4ncccc34)n2)c1", "inhibition": 57}, {"compound": "Cc1ccc(NC(=O)CC2CC2)cc1-c1ccc(C(=O)NCC2CC2)cc1", "inhibition": 4.54}, {"compound": "Cc1ccc2c(c1)/C(=N/Nc1ccc(S(N)(=O)=O)cc1)C(=O)N2", "inhibition": 7.52}, {"compound": "CCS(=O)(=O)c1ccc(OC)c(Nc2nccc(N(C)c3ccc4c(C)n[nH]c4c3)n2)c1", "inhibition": 89.6}, {"compound": "Nc1nccc(-c2c(-c3ccc(F)cc3)nn3cc(C(F)(F)F)ccc23)n1", "inhibition": 0.27}, {"compound": "N#Cc1c(NC(=O)c2ccccc2F)sc2c1CCCC2", "inhibition": -0.72}, {"compound": "Cc1cc(Cl)cc2c1NC(=O)C2=NNc1ccc(S(N)(=O)=O)cc1", "inhibition": 7.11}, {"compound": "c1ccc(Cc2nc3ccc(Nc4ncnc5ccccc45)cc3[nH]2)cc1", "inhibition": 6.39}, {"compound": "Cc1ccc(O)cc1Nc1ccnc2ccc(S(C)(=O)=O)cc12", "inhibition": 96.3}, {"compound": "COc1cc(/C=N/Nc2ncnc3c2cnn3C(C)C)ccc1O", "inhibition": 81.6}, {"compound": "FC(F)(F)c1ccc(-c2nn3ncccc3c2-c2ccnc(Nc3ccc4c(c3)OCCO4)n2)cc1", "inhibition": 8.01}]}]}
